Measurements reported in PubChem BioAssay (NCI).
The panel holds about 83,000 compounds, 20% with a hit somewhere; the sample as a whole holds those more often.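 Single-concentration screen, 48 h exposure, 96-well plates. Endpoint: percent growth. Below 10 = active.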 Values without a mark were called inactive. Activity calls are given as the source filed them.

system: NCI-H522 lung; experiment: NCI-60 one-dose screen, 48 h (100 = growth as untreated, 0 = no growth, -100 = all killed); details: 10 µM unless noted
Method: Growth inhibition of the NCI-H522 human Non-Small Cell Lung tumor cell line is measured as a screen for anti-cancer activity. Cells are grown in 96 well plates and exposed to the test compound for 48 hours. Compounds are tested at a single concentration, which is 10^-5 M for most compounds. The reported endpoint is percent growth (GI% or GIPRCNT), where numbers from 0 - 100% represent growth inhibition, and numbers from -100% - 0 represent cell death. For example, a value of 40 represents 60% growth inhibition. A value of 0 means no net growth occurred over the course of the experiment. A value of -40 indicates 40% of cells at the beginning of the experiment died by the end of the experiment. A value of -100 means all cells are dead at the end of the experiment.
NCI-60 Human Tumor Cell Lines Screen was performed using the standard one-dose NCI protocol, which is described in more detail at https://dtp.cancer.gov/discovery_development/nci-60/default.htm.
Compounds with GIPRCNT values below 10 were considered active. Activity score was based on GIPRCNT using the following formula: […]
Score is 0 for GIPRCNT values of 100 or above, 50 for GIPRCNT values of 0, and 100 for GIPRCNT values of -100.

Row | SMILES | growth
1 | C=C1C(=O)O[C@H]2[C@H]1CC/C(C(=O)NCCOCCOCC(=O)Nc1ccc(OC)c(C(N)=O)c1O)=C\CC[C@@]1(C)O[C@@H]21 | 26.1%
2 | CC[C@@]1(O)C(=O)OCc2c1cc1n(c2=O)Cc2c-1nc1ccccc1c2/C=N/OC(C)(C)C | -47.8% (active)
3 | COc1cc(-c2nc(N)n(CC(=O)Nc3ccc(/C(C)=N\O)cc3)n2)cc(OC)c1OC | 60.8%
4 | ClC1c2ccccc2CCc2ccccc21 | 76.6%
5 | O=C(Cn1c2ccccc2c2ccncc21)N/N=C\c1ccc2ccccc2c1 | 38%
6 | Nc1ncnc2c1ncn2C1OC(COC(c2ccccc2)(c2ccccc2)c2ccccc2)C(O)C1O (stereo not given) | 97.4%
7 | O=C(Nc1ccc(-n2cc(-c3ccncc3)c(-c3ccc(O)c(Cl)c3)n2)cc1)Nc1cc(C(F)(F)F)cc(C(F)(F)F)c1 | 79.5%
8 | COc1ccc(-c2ccc(NC(=O)Nc3cccc(C(F)(F)F)c3)c(C)n2)cc1 | 28.5%
9 | C#CCn1c(-c2cc(OC)c(OC)cc2Br)nc(-c2ccccc2)c1-c1ccccc1 | 17.4%
10 | O=C(c1cc(-c2ccc(Cl)cc2)nc2ccccc12)N1N=C(c2ccccc2)CC1c1cc(-c2ccccc2)nn1-c1ccccc1 (stereo not given) | 80.8%
11 | Cc1cc(Nc2ccc(Cl)c(Cl)c2)nc(N)n1 | 78.3%
12 | COc1ccc(-c2nn(-c3ccc(NC(=O)Nc4cc(C(F)(F)F)cc(C(F)(F)F)c4)cc3)cc2-c2ccncc2)cc1Cl | -8.92% (active)
13 | O=C(Nc1cccc(-n2ccc3c(NC(=O)c4ccccc4)nccc32)c1)c1cc(N2CCOCC2)cc(C(F)(F)F)c1 | -47.5% (active)
14 | COc1ccc2c(c1)nnn1c3ncccc3c(N=O)c21 | -85.7% (active)
15 | COc1ccc(/C=N/C2=NNC(C)(c3ccccc3O)N2C(Cc2c[nH]c3ccccc23)C(=O)O)cc1 (stereo not given) | 18.9%
16 | COc1ccc(-c2nn(-c3ccc(NC(=O)Nc4ccc(Cl)c(C(F)(F)F)c4)cc3)cc2-c2ccncc2)cc1Cl | -2.66% (active)
17 | Cc1cc(NCCN(C(C)C)C(C)C)nc(/N=C(\N)Nc2ccc(Cl)c(C(F)(F)F)c2)n1 | -81.1% (active)
18 | COc1ccc2c(c1)OC(N(C(C)=O)C(C)=O)=C(C#N)C2c1ccc(F)cc1 (stereo not given) | -5.26% (active)
19 | O=[N+]([O-])c1cccc2cc(S(=O)(=O)O)ccc12 | 83.8%
20 | c1ccc2nc(Cn3cc[n+](Cc4ccc5ccccc5n4)c3)ccc2c1 | 34.5%

Row | SMILES | growth
21 | CN(C)CCS(=O)(=O)Nc1cc(-c2ccc3ncnc(Nc4ccc(F)c(Cl)c4)c3c2)cnc1Cl | -17.7% (active)
22 | O=C1CCC(=O)N1C1CCCCC1 | 103%
23 | O=C(O)c1ccc2nc(-c3ccc(OCCCCCOc4ccc(-c5nc6ccc(C(=O)O)cc6[nH]5)cc4)cc3)[nH]c2c1 | 92.8%
24 | Cc1ccc(NC(=O)CN2CCOCC2)cc1Cl | 76.5%
25 | O=S(=O)(CCN1CCOCC1)Nc1cc(-c2ccc3ncnc(Nc4ccc(F)c(Cl)c4)c3c2)cnc1Cl | 17.2%
26 | CN1C(=O)C2(SCC(C(=O)NCC(=O)OC(C)(C)C)N2C(=O)C2CCCCC2)c2ccccc21 (stereo not given) | 80.9%
27 | O=[N+]([O-])c1cccc(C(c2ccccc2)c2ccccc2)c1 | 79.1%
28 | C=C1C(=O)O[C@H]2[C@H]1CC/C(COC(=O)c1cc(OC)c(OC)c(OC)c1)=C\CC[C@@]1(C)O[C@@H]21 | -88.4% (active)
29 | Cc1cc(-c2ccccc2)nc2ccccc12 | 90.5%
30 | O=C(Nc1ccc(-n2ccc3c(NC(=O)c4ccccc4)nccc32)cc1)Nc1cccc(C(F)(F)F)c1 | 45.8%
31 | O=C(Cn1c2ccccc2c2ccncc21)N/N=C/c1c[nH]c2ccccc12 | 58.8%
32 | CCOc1ccccc1C(=O)N1CCN(c2cc(Cl)cc(Cl)c2)CC1 | -6.41% (active)
33 | c1ccc(CNCCN(CCNCc2ccccn2)Cc2ccc3ccccc3c2)nc1 | 14.1%
34 | CCC1S/C(=N\N=C(/C)c2cc3ccccc3o2)N(c2ccccc2)C1=O (stereo not given) | 88.3%
35 | COc1ccc2c(c1)/C(=C/c1c(-c3cc(OC)c(OC)c(OC)c3Br)nc3sccn13)C(=O)N2 | 68.1%
36 | O=C(Nc1cccc([N+](=O)[O-])c1)c1ccc2ccccc2c1O | -8.09% (active)
37 | c1cncc(-c2nc3ccccc3[nH]2)c1 | 99.8%
38 | COc1ccc(-c2nnc(SCC(=O)Nc3ccc(C(=O)/C=C/c4ccc(OC)c(OC)c4)cc3)o2)cc1 | 68.4%
39 | Nc1ncnc2c1c(C(F)(F)F)cn2[C@@H]1O[C@H](CO)[C@@H](O)[C@H]1O | -14.1% (active)
40 | COc1cc2c(cc1OCCCCC(=O)Nc1ccc(-c3nc4ccccc4s3)cc1)N=C[C@@H]1CCCN1C2=O | -54% (active)
